In PubChem BioAssay AID588413 (Sanford-Burnham Center for Chemical Genomics, 2011):
Out of some 340,000 compounds screened, about 2,500 (0.74%) were called active. The sample holds actives, similar compounds and a random draw of the others, so the mix is not that of the screen. Unmarked numbers belong to inactive results.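 How the source made its calls: active means inhibition above about 55% (limit read from the data); inactive means the rest.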

Assay: blockers of Gli reporter signaling – luciferase luminescence, Sufu-KO-LIGHT cells, uHTS, primary screen (AID 588413);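 further: 0% = DMSO-treated cells and 100% = wells with medium but no cells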
Settings: Sufu-KO-LIGHT fibroblasts, at 5 µM, active compounds read high

| Compound | inhibition |
| --- | --- |
| C/C(=N/Nc1nc(-c2ccccc2)c(CC(=O)O)s1)c1ccccc1 | -23% |
| N#Cc1ccc(C(=O)Nc2nc(-c3cccs3)c(C(=O)C(F)(F)F)s2)cc1 | 62.5% (active) |
| CC[C@H]1CN2CCc3cc(OC)c(OC)cc3[C@@H]2C[C@@H]1C[C@H]1NCCc2cc(OC)c(OC)cc21 | 71.3% (active) |
| O=C(NC(Nc1nc2ccc([N+](=O)[O-])cc2s1)(C(F)(F)F)C(F)(F)F)c1ccccc1 | 87.4% (active) |
| CCOc1ccc(NC(=S)N2CCCCCC2)cc1 | -2.25% |
| CCC(C)(C)NC(=O)C(c1ccc(O)cc1)N(Cc1ccco1)C(=O)CCC(=O)Nc1ccccn1 (stereo not given) | -4.35% |
| COc1ccc(CC(=O)NC(C)c2ccc(Cl)c(Cl)c2)cc1S(=O)(=O)N1CCOCC1 (stereo not given) | -4.33% |
| NC(=O)c1ccc(N2CCCC2)nc1 | 1.14% |
| CCCC1=Nc2cc(C(=O)NCCN3CCCC3)ccc2Sc2ccccc21 | 18.7% |
| O=C1CSC(=O)N1CCOCCN1C(=O)CSC1=O | -19.6% |
| CC[n+]1c(C)n(-c2ccccc2)c2ccc(NC(C)=O)cc21 | 76.3% (active) |
| CCOC(=O)C1=C(C)c2ccccc2OC1(C)C(=O)OCC (stereo not given) | -1.26% |
| CCc1cc2cc(OC)ccc2nc1SCC(=O)Nc1cc(OC)c(OC)cc1C(=O)O | -8.77% |
| CCCCCCCCCCOC(=O)Cn1c(COc2ccc(C)cc2)[n+](C)c2ccccc21 | 83.1% (active) |
| COc1ccccc1CCNC(=O)C(=O)NCCC1CCCCN1S(=O)(=O)c1cccs1 (stereo not given) | 55.6% (active) |
| CC(C)(C)OC(=O)C[C@@H]1C/C=C\C[C@@H](CC(=O)N[C@H](CO)Cc2ccccc2)C(=O)NC[C@@H](c2ccccc2)OC1=O | -21.7% |
| CCc1ccc(-n2c(SCc3cc(=O)n4cc(Br)ccc4n3)nc3[nH]ncc3c2=O)cc1 | 5.99% |
| CC(=O)c1ccc(NC(=O)C(C)OC(=O)c2ccc(NS(=O)(=O)c3ccc4[nH]c(=O)[nH]c4c3)cc2)cc1 (stereo not given) | 7.04% |
| COc1cc2c(cc1OC)CN(CC(=O)Nc1ccc(F)cc1)CC2 | 9.09% |
| CCCCCN(C(=O)NC(=O)Nc1cccc(C)c1C)S(C)(=O)=O | -3.52% |
| COc1cccc(OCc2cc(C(=O)N3CCN(C(=O)c4ccco4)CC3)no2)c1 | -5.15% |
| O=C(NCCOCc1ccc(Cl)cc1)c1ncn[nH]1 | 84.5% (active) |
| COc1ccc(OC)c(NC(=O)c2sc3nc(C)cc(C)c3c2N)c1 | -3.47% |

| Compound | inhibition |
| --- | --- |
| CC(=O)OCC(COC(C)=O)OC(C)=O | -14.9% |
| O=c1c2cc([N+](=O)[O-])ccc2nc2n1CCC2 | -23.1% |
| N#CCC(=O)Nc1ccc(C(=O)OCC(=O)Nc2sc3c(c2C#N)CCCC3)cc1 | -9.19% |
| Cc1ccc(S(=O)(=O)N(Cc2cc3ccccc3[nH]c2=O)CC2CCCO2)cc1 (stereo not given) | 64.1% (active) |
| COc1cccc(CN(C)C(=O)CC23CC4CC(CC(C4)C2)C3)c1OC | -2.54% |
| CCOc1ccc(C(=O)Nc2nccs2)cc1[N+](=O)[O-] | -24.3% |
| O=C(O)C(c1cccs1)C1(O)CCCCC1 (stereo not given) | 6.95% |
| CC(=O)c1ccc(S(=O)(=O)NC2CC(=O)N(c3ccc4c(c3)OCCO4)C2)cc1 (stereo not given) | -3.34% |
| Cc1cccc(S(=O)(=O)N2CN(CC3CCCO3)c3nc4ccccc4nc32)c1 (stereo not given) | 31.4% |
| NS(=O)(=O)c1cc(Cl)c(Cl)c(S(N)(=O)=O)c1 | -6.05% |
| COc1ccc2c(c1)CCNC2Cc1ccc(OC)c(O)c1 (stereo not given) | 7.38% |
| Cc1ccc(NC(=O)c2sccc2C)cc1[N+](=O)[O-] | -30.3% |
| CCS(=O)(=O)Nc1cc(C(=O)OC)ccc1C(=O)OC | -3.7% |
| N#Cc1c(-c2cccs2)nc(SCC(=O)c2ccc(Br)cc2)[nH]c1=O | 4.3% |
| COCCCNC(=S)N1CCCC(c2nc3cc(C)c(C)cc3[nH]2)C1 (stereo not given) | 15.7% |
| CC(C)c1ccc(/C=C/C(=O)NCCCN2CCOCC2)cc1 | -8.47% |
| COc1ccc(-n2nnc3c(=O)n(CC(=O)OCc4ccccc4)cnc32)cc1 | 1.46% |
| O=C(COc1ccc(Cl)cc1Cl)NCCCNC(=O)c1cnccn1 | -2.79% |
| Cc1ccc(F)c(NC(=O)CCc2ccccc2)c1 | -20.7% |
| COc1ccc(C(=O)NCC(=O)N/N=C/c2ccc([N+](=O)[O-])o2)cc1OC | -0.07% |
| COc1cc(-c2nc(S(=O)(=O)c3ccc(Cl)cc3)c(N(C)C)o2)cc(OC)c1OC | 7.51% |
| Cn1c(=O)n(C)c2cc(CNc3ccc(N4CCOCC4)c(C(=O)O)c3)ccc21 | 5.36% |
| COc1ccc(CNC(=O)CN(c2ccc(OC)c(Cl)c2)S(=O)(=O)c2ccc(C)cc2)cc1 | -11.6% |

| Compound | inhibition |
| --- | --- |
| CC(OC(=O)c1ccc([N+](=O)[O-])cc1)C(=O)NCC1CCCCC1 (stereo not given) | 6.02% |
| CC1OC2C(OC1C)N(S(C)(=O)=O)CCN2S(C)(=O)=O (stereo not given) | -7.55% |
| Cc1cc(C(=O)CSc2nc(N)cc(=O)[nH]2)c(C)n1-c1cccc(F)c1 | 56.6% (active) |
| CC1(C)CC2CC(C)(CN2c2ncnc3ccc(Br)cc23)C1 (stereo not given) | 62.2% (active) |
| COc1ccccc1CNC(=O)C1CCN(S(C)(=O)=O)CC1 | -3.13% |
| Cc1ccc(S(=O)(=O)c2cc3c(=O)n4cccc(C)c4nc3n(CCc3ccccc3)c2=N)cc1C | 1.35% |
| COc1ccc(NC(=O)NNC(=O)COc2cc(C)c(Cl)c(C)c2)c(OC)c1 | -3.14% |
| CCCN(c1ccc(C)cc1)c1nc(=O)c2cccnc2s1 | 11.6% |
| COc1ccc(C(=O)OCC(=O)c2cc(C)n(CC3CCCO3)c2C)cc1[N+](=O)[O-] (stereo not given) | -7.49% |
| CNC(=O)c1ccsc1NC(=O)c1ccc(S(=O)(=O)N2CCc3ccccc32)cc1 | 5.3% |
| CCn1c(C)cc(=O)cc1-c1ccc(Cl)cc1 | 8.82% |
| CC[n+]1cc(C)ccc1/C=C/c1ccc(N(C)C)cc1 | 81.8% (active) |
| CN1C(CC(=O)Nc2ccc(Br)cc2)c2ccccc2CC1(C)C (stereo not given) | 75.8% (active) |
| CC1(C)CC(N2CCN(C(c3ccccc3)c3ccccc3)CC2)=CC(=[N+]2CCCCC2)C1 | 89.2% (active) |
| CC1(C)CC(=O)c2sc(N)nc2C1 | 4.1% |
| COc1ccc(C(=O)OCC(=O)NCC2CCCO2)cc1[N+](=O)[O-] (stereo not given) | -0.12% |
| O=C(OC1CCOC1=O)c1ccc(-c2nc3ccccc3s2)s1 (stereo not given) | -21% |
| CC(=O)Nc1ccccc1C(=O)C(=O)Nc1ccc(F)cc1 | -24.7% |
| CC(=O)Cn1cnc2c(cnn2-c2ccccc2)c1=O | -18.4% |
| Cc1ccc(NC(=O)c2cccc(S(=O)(=O)N3CCCc4ccccc43)c2)nc1 | -3.22% |
| N#CCC(=O)NC(=O)NCC1CC1 | -8.84% |
| CC(C)(C)c1ccc(C(=O)NCc2ccco2)cc1 | -4.01% |
| C[C@]1(C(=O)NCCc2c[nH]c3ccccc23)C=C[C@@H](Cc2ccccc2)N1C(=O)c1ccccc1 | 6.62% |

| Compound | inhibition |
| --- | --- |
| Cc1cc(NC(=O)c2cccc(N3C(=O)CCC3=O)c2)no1 | 98.8% (active) |
| C[C@H](CO)N1C[C@H](C)[C@@H](CN(C)Cc2ccc(-c3ccccc3)cc2)Oc2ccc(NC(=O)Cn3cnnn3)cc2C1=O | -7.22% |
| COc1ccc(OC)c(CN2C(=O)CCC2(C)C(=O)NC2CCCCCC2)c1 (stereo not given) | 23.4% |
| COC(=O)Cc1nc2c(N)nc(N)nc2[nH]c1=O | 5.09% |
| CN(Cc1ccc(CNC[C@H]2O[C@@H](n3cnc4c(N)ncnc43)[C@H](O)[C@@H]2O)o1)S(C)(=O)=O | -0.83% |
| COc1ccc(Br)cc1/C=N/Nc1ccc(Cl)c(C(=O)O)c1 | 8.66% |
| CC1=NNC(=O)C1CCC(=O)N/N=C(\C)c1ccc(Cl)cc1 (stereo not given) | 3.52% |
| CCOc1ccccc1N1CN(Cc2ccccc2)CNC1=S | -9.38% |
| O=C(c1cccs1)N(Cc1cc2ccccc2[nH]c1=O)CC1CCCO1 (stereo not given) | 20.4% |
| COc1ccc(C(=O)NC2CC(C)(C)Cc3c2cnn3-c2ccccc2)c(OC)c1 (stereo not given) | 14% |
| CC(C)NC(=O)C(=O)NCCN1CCN(S(=O)(=O)c2ccc(Cl)cc2)CC1 | -1.75% |
| COc1cccc(/C=N/NC(=O)c2[nH]nc3c2CCc2ccccc2-3)c1O | 81.1% (active) |
| O=C(c1snnc1-c1ccccc1)N1CCOCC1 | 9.83% |
| CCCCNC(=O)C1CCC(CNS(=O)(=O)c2ccc(NC(C)=O)cc2)CC1 (stereo not given) | -6.13% |
| COc1ccccc1N1CCN(Cc2cc(OC)c3c(c2)OCO3)CC1 | 60.1% (active) |
| Cc1nn(Cc2ccc(F)cc2)c(C)c1NC(=O)c1noc2c1CCc1ccccc1-2 | 6.19% |
| NC(=O)C1=C[C@@H](c2ccc3c(c2)OCO3)C[C@@H](OCCCCO)O1 | -4.81% |
| O=C(/C=C/c1ccc([N+](=O)[O-])o1)NNC(=O)c1ccc(F)cc1 | 67.6% (active) |
| Cc1ccc(SC(=O)COc2ccc(C)c(C)c2)cc1 | -16.4% |
| COc1ccccc1N1CCN(Cc2ccc(OC)c3ccccc23)CC1 | 10.6% |
| CCCCCCCCCCOC(=O)Cn1c(COc2cccc(OC)c2)[n+](C)c2ccccc21 | 79.7% (active) |
